Shown are actives, neighbours in structure and some others; about 10% of the full set was active somewhere.
Sfp PPTase inh: inhibitors of Bacillus subtilis Sfp phosphopantetheinyl transferase; Q9F4F7; Biochemical Sfp PPTase activity, qHTS; Potency, µM, for the others: largest response in the series, negative = inhibition, most hits filed as inhibitors; actives 3.5% (n = 310,000); AID 1490;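 further: the enzyme is Sfp with the accession as filed and its product quenches rhodamine fluorescence; potency means the concentration at half of the fitted maximal effect; 0% = enzyme reaction without inhibitor and -100% = no enzyme wells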
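After 15 min at room temperature with compound, 15 nM Sfp received 5 uM rhodamine-CoA plus 12.5 uM BHQ-2-ybbR (50 mM Hepes pH 7.6, 10 mM MgCl2). Rate came from the fluorescence difference over 30 min, ex 525/em 598 nm.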
CCT chaperon mod: cytosolic chaperonin activity modulation | activity change, % (concentration not given with the values), hits read low | purified chaperonin ATPase assay, HTRF ADP detection, 30 min | actives 0.3% (n = 360,000); in the data active means activity change below about -30%
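Nucleotide hydrolysis assay: TRiC at 20–40 nM final (set by batch activity) with 10 uM ATP, 30 min at 37 °C, in presence of 76 uM compound. Detection by competitive ADP HTRF, 30 min ambient.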
PLK1 PBD block: blocks phosphopeptide binding to human PLK1 polo-box domain; P53350; Plk1 PBD binding of FITC phosphopeptide, fluorescence polarization; Potency, µM, for the others: max response, negative = inhibition, actives largely listed as inhibitors; actives 2.8% (n = 360,000); AID 720504; further: potency means the concentration at half of the fitted maximal effect; series mostly up to about 57 µM; nearly all actives have a fitted effect of over 65% in size
G9a block: G9a (human) methyltransferase inhibition | Q96KQ7 | G9a H3K9 monomethylation, AlphaScreen, 2 h | Potency, µM (series often up to 102 µM), without a hit: top-dose activity, negative = inhibition, usual class: inhibitors | actives 8.8% (n = 350,000); further: potency means the concentration at half of the fitted maximal effect; nearly all actives have a fitted effect of over 75% in size
Target sequence (Q96KQ7 913-1193 limits assumed): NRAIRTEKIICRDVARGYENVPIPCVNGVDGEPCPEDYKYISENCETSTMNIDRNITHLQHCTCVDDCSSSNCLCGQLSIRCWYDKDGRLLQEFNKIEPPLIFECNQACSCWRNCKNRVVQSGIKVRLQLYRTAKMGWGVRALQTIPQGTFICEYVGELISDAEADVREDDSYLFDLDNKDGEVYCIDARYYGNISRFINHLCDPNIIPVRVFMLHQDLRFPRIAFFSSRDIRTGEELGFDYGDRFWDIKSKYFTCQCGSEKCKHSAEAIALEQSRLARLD
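G9a (20 nM) was preincubated 15 min with compound, then reacted 2 h at room temperature with 500 nM biotin-H3K9 peptide and 20 µM SAM. Monomethyl-H3K9 detected by AlphaScreen using anti-H3K9me1 antibody.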
MmCpn inh: M. maripaludis TRiC chaperonin inhibition; purified Mm-Cpn ATPase, ADP Transcreener TR-FRET; Potency, µM (titrated, usually from 76.9 µM), for the others: at the highest dose activity, negative = inhibition, usual class: inhibitors; actives 0.031% (n = 330,000); AID 504842; further: potency means the concentration at half of the fitted maximal effect; nearly all actives have a fitted effect of over 80% in size
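25 nM Mm-CPN + cpd, 10 min 37°C; + 10 uM ATP, 30 min 37°C; buffer 30 mM Tris pH 7.4, 100 mM KCl, 5 mM MgCl2, 1 mM DTT; Transcreener ADP HTRF detection 30 min RT.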
VDR inhibitor: blocks the human vitamin D receptor | P11473 | VDR-SRC2-3 peptide fluorescence polarization, 2 h | AID 504847 | actives 0.93% (n = 400,000) | Potency, µM, without a hit: max response, negative = inhibition, actives largely listed as inhibitors; further: potency means the concentration at half of the fitted maximal effect
Target sequence (P11473 whole entry, looked up): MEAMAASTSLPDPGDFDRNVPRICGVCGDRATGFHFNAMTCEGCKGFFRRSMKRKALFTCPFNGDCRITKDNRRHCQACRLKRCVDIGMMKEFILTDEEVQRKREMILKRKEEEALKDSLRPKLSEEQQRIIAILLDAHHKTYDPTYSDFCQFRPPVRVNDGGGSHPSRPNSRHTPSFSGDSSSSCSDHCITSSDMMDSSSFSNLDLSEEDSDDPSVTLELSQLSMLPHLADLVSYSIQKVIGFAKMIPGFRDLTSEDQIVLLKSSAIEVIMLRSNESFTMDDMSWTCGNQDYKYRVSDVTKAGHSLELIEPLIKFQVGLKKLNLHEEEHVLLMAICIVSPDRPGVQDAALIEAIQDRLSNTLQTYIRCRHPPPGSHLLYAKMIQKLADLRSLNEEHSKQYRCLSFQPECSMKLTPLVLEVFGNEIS
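Compounds are added to VDR with labelled SRC2-3 coactivator peptide and held 2 h at room temperature. Inhibition of the VDR–peptide interaction is then read as a change in fluorescence polarization.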
* marks the source's active call; other numbers are inactive results; ? = inconclusive; . = not tested or not shown; [ ] = remark or other dose. Unless noted, the call rests on the fitted dose curve; in most records, active means well fitted curve in the direction sought with a large enough effect; inconclusive means small, poorly fitted or top-dose-only effect, or another doubt; inactive means no such curve, though single readings can be large; an effect the other way counts as inactive or inconclusive. Unless noted, on the % scale 0 is the no-effect control and ±100 the full control effect.

SMILES	Sfp PPTase inh	CCT chaperon mod	PLK1 PBD block	G9a block	MmCpn inh	VDR inhibitor
Cc1cc(NC(=O)CN2C(=O)NC(c3ccccc3)(c3ccc(C)c(C)c3)C2=O)no1 (configuration not stated)	.	0	-12%	18µM*	4%	-25%
CCOC(=O)c1c(NC(=S)N2CCOCC2)sc2c1CCN(C(=O)OCC)C2	50µM*	2	-25%	-37%[59 µM]	-5%	?
Cc1ccc(CNC(=O)C(=O)NCC(c2cccs2)S(=O)(=O)c2ccccc2)cc1 (configuration not stated)	.	.	.	0%[59 µM]	.	-5%
CCCCN(CCCNC(=O)C1CCN(S(=O)(=O)N2CCOCC2)CC1)c1ccccc1	-6%	-4	-3%	40µM*	-2%	18%
CCn1cc(C(=O)N2CCN(c3ccc(OC)cc3)CC2)c(=O)c2cc(S(=O)(=O)N3CCCCC3)ccc21	5%	0	-4%	50µM*	2%	-1%
COc1cccc([C@@H]2Oc3ccc(OC)cc3/C(=N/OC[C@@H](O)COCc3ccco3)[C@@H]2O)c1	2%	.	.	.	.	.
O=C(CN1CCN(c2ccccc2)CC1)c1ccc2cc[nH]c2c1	?	0	-10%	11µM*	-1%	-14%
CCn1cc(C(=O)NCc2ccc(Cl)cc2)c(=O)c2cc(S(=O)(=O)N(C)C3CCCCC3)ccc21	.	.	.	-9%[59 µM]	.	10%
O=C(NC1CCCC1)c1ccc2c(=O)n(Cc3ccccc3)c(SCc3cccc(F)c3)nc2c1	.	.	.	21%[59 µM]	.	1%
O=C(CSc1cccc[n+]1[O-])Nc1ccc2c(c1)OCCO2	19%	2	-7%	25%[0.0925 µM]	-1%	2%
CCCCc1ncc(CN2CCC(n3nccc3NC(=O)c3ccccc3OC)CC2)[nH]1	1%	-1	24µM*	-5%	3%	?
CCCc1ccc(C2=Nn3c(nnc3C(C)C)SC2)cc1	22µM*	-1	11µM*	8.9µM*	3%	79µM*
O=C(NCc1ccccc1Cl)c1cc(-c2ccccc2)n[nH]1	.	.	.	3%[59 µM]	.	12%
C=C(C)Cn1c(SCC(=O)c2ccc(Br)cc2)nc2sc3c(c2c1=O)CCCC3	.	.	.	12%[59 µM]	.	9%
CCSc1ncc(Cl)c(C(=O)Nc2nc3ccc(S(C)(=O)=O)cc3s2)n1	.	.	.	2%[59 µM]	.	16%
Cc1cc2nc(CSc3ccccc3)cc(=O)n2[nH]1	-15%	-2	21µM*	34%	-6%	13%
CSC1=NC(C(Cl)(Cl)Cl)N=C(c2ccc(C)cc2)N1 (configuration not stated)	-11%	2	-8%	14µM*	1%	-7%
Cc1ccc(S(=O)(=O)N2CCN(Cc3ccc4c(c3)OCO4)CC2)cc1	.	.	.	10%[59 µM]	.	-4%
CC(=O)N1CCN(C2=NC(=O)/C(=C/c3ccc(OS(=O)(=O)c4ccccc4)cc3)S2)CC1	-3%	-79*	-20%	-14%	-6%	50µM*
CCC(CC)c1nnc(NC(=O)COc2ccc3c(C)cc(=O)oc3c2)s1	5%	-1	-9%	-11%[0.0925 µM]	-1%	9%
O=C(NCCOC(=O)C1COc2ccccc2O1)c1cccnc1 (configuration not stated)	22%	1	-12%	50µM*	0%	-1%
Cc1noc(C)c1-c1ccc2ncnc(NCc3cc(F)cc(F)c3)c2c1	8%	.	.	.	.	.
O=c1[nH]c(O)c(/C=C2\C=Nc3ccccc32)[nH]1	-12%	1	2%	5%[12.7 µM]	-8%	24%
COc1ccc(CNC2CCCc3ccccc32)c(OC)c1 (configuration not stated)	-19%	1	-13%	.	0%	1%
CCc1cccc(CC)c1NC(=O)C(CC)n1nc(C)n2c(cc3cc(C)ccc32)c1=O (configuration not stated)	.	.	.	11%[59 µM]	.	3%
SMILES	Sfp PPTase inh	CCT chaperon mod	PLK1 PBD block	G9a block	MmCpn inh	VDR inhibitor
O=C(Nc1cccc([N+](=O)[O-])c1)c1ccc2nc(N3C(=O)CCC3=O)sc2c1	-4%	0	-24%	11µM*	-3%	5%
Cc1ccc(C)c(NC(=O)CSc2nc(=O)n(CCN(C)C)c3c2CCC3)c1	.	.	.	8%[59 µM]	.	17%
S=C(c1ccc2c(c1)OCO2)N1CCN(c2cccc(Cl)c2)CC1	.	0	9.5µM*	.	.	?
Cc1cccc(N2CCN(C(=O)c3ccc(NC4=NC5CS(=O)(=O)CC5S4)cc3)CC2C)c1 (configuration not stated)	7%	-7	24µM*	-22%	0%	-29%
Cc1cc(C)c(CSc2ncc(-c3ccc([N+](=O)[O-])cc3)[nH]2)c(C)c1	26%	-2	-7%	?	2%	-2%
COc1cccc2ccc(CC(O)(c3ccccc3)c3ccccc3)nc12	.	-52*	2%	.	.	.
COc1ccc(N=C2NN=C(c3ccc4c(c3)OCCO4)CS2)cc1	?	1	27µM*	45µM*	-21%	-10%
O=C1CSC(c2ccc([N+](=O)[O-])cc2)N1Cc1ccccc1 (configuration not stated)	13%	1	-5%	-7%	0%	-11%
NNC(=O)c1ccc(CSc2n[nH]c(=O)[nH]c2=O)cc1	6%	-1	3%	4µM*	0%	3%
CC(C)(C)c1ccc(-n2nc(C(N)=O)c(O)cc2=O)cc1	14%	-3	4.7µM*	-11%	-3%	?
CC(=O)Nc1ccc(NS(=O)(=O)c2ccc3[nH]c(=O)[nH]c3c2)cc1	10%	-3	-23%	5%	-2%	29%
Cc1ccc(Nc2sc(C(=O)c3ccccc3)c(N)c2C(N)=O)cc1	.	.	.	?	.	-4%
Cc1ccccc1NC(=O)c1ccc(S(=O)(=O)N2CCCC2)cc1	11%	-3	2%	6%	0%	6%
COc1cccc(C(=O)Oc2cc3c4c(c2)C(C)=CC(C)(C)N4C(=O)C3=O)c1	6%	-1	?	8.9µM*	-2%	-100%
CCOc1ccc(-n2c(C)cc(/C=C3/C(=N)N4C(=NC3=O)SN=C4S(C)(=O)=O)c2C)cc1	-25%	-1	19µM*	28µM*	0%	?
O=C1C2CCCN2C(c2ccc(F)cc2)N1c1nccs1 (configuration not stated)	?	-2	-14%	-31%[12.7 µM]	-6%	-13%

Assay outcomes deposited in PubChem BioAssay by National Center for Advancing Translational Sciences (NCATS).
